The list is not random: actives were taken first. Their share in the collection is about 32%.
PostGolgi ctrl: growth of the yeast control strain, post-Golgi counter-screen. efflux-deficient yeast background strain, growth absorbance A615, 16 h. inhibition, % at 10 µM. hit rate 5% among 98,000. AID 738
PostGolgi yeast: growth inhibition of a yeast mutant, post-Golgi transport screen. hit rate 0.9% among 98,000. AID 739. post-Golgi transport phenotypic cell assay. inhibition, % at 10 µM;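 further: yeast cells grown in 1536-well plates; yeast grown about 18 h at 30C before absorbance read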
CYP2C9 inh: blocks human cytochrome P450 2C9 | P11712 | CYP2C9 Supersomes, luciferin-H conversion, luminescence | inhibition, % at 5 µM | hit rate 20% among 96,000;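 active means blocking of liver enzyme CYP2C9 beyond about 50% at 5 µM, limit read from the data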
CYP2C19 inh: blocks human cytochrome P450 2C19 | P33261 | CYP2C19 Supersomes, luciferin-H EGE luminescence, 30 min | inhibition, % at 5 µM | hit rate 21% among 96,000 | AID 778;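 active means CYP2C19 inhibition above a set limit at 5 µM in the primary screen, cut at about 50% in these data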;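 further: plate controls were negative control wells for no effect and 2.5 mM tranylcypromine positive control for full effect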
Target sequence (P33261 whole entry, looked up): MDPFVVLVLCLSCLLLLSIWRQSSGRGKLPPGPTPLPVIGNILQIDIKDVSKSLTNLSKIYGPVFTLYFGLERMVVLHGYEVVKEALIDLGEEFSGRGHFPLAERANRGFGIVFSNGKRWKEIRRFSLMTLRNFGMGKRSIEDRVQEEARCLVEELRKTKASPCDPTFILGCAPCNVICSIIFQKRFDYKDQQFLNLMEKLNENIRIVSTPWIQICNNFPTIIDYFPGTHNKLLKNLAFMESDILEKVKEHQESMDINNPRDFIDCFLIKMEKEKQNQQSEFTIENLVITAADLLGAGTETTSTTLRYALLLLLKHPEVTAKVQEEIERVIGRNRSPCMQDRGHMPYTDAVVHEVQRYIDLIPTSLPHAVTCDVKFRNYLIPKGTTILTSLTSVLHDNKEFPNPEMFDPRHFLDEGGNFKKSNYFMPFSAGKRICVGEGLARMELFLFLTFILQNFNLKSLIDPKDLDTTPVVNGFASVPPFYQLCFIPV
CYP2C9 activ: CYP2C9 (human) activation. P11712. recombinant CYP2C9, luciferin-H conversion, luminescence; active compounds read high; factor 1 = untreated enzyme, 0 = blocked. activation factor at 5 µM. hit rate 1.4% among 96,000;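 active means activation factor of 2 or more for CYP2C9 at a 5 µM dose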;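 further: 0 = sulfaphenazole-blocked wells and 1 = vehicle-only wells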
CYP2C19 act: activators of human cytochrome P450 2C19; recombinant CYP2C19, luciferin-H EGE luminescence; active compounds read high; 0 = fully inhibited enzyme, 1 = untreated enzyme; 96,000 tested, under 10 active; AID 1025; activation factor at 5 µM; P33261;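 active means activation factor of at least 2 at 5 µM in the primary screen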;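 further: 0 = wells with 2.5 mM tranylcypromine and 1 = vehicle-only wells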
* = called active by the depositor; . = no result given. Unless noted, no stated cut-off is given here; in the data, active means inhibition above about 30%; inactive means the rest.

SMILES	PostGolgi ctrl	PostGolgi yeast	CYP2C9 inh	CYP2C19 inh	CYP2C9 activ	CYP2C19 act
CCOC(=O)c1cnc(SC)nc1Nc1cccc(F)c1	-20.7	18.4	69.7*	35.2	0.3	0.6
C=CCNc1ccc(F)c(F)c1N1CCCCCC1=O	6.8	5.6	-60.2	15.4	1.6	0.8
O=S(=O)(c1ccc2c(c1)OCCCO2)N1CCNCC1	10.2	4.8	-10.9	-6.0	1.1	1.1
Cn1c(=O)c2c(SC3CCCC3)nc(C3CC3)nc2n(C)c1=O	9.1	-12.2	7.5	-3.3	0.9	1
Cc1cc(NCCCn2ccnc2)n2ncc(-c3ccc(Cl)cc3)c2n1	47.4*	6.5	87.3*	74.5*	0.1	0.3
O=C(CSc1nc2c(c(=O)n1-c1ccc(Br)cc1)SCC2)Nc1nccs1	5.8	-22.3	26.6	61.1*	0.7	0.4
COc1ccc(OC)c(S(=O)(=O)NCc2cccnc2)c1	-2.8	-6.9	-29.6	12.8	1.3	0.9
COc1ccc(Nc2oc(-c3cccs3)nc2C#N)cc1	12.5	-3.4	16.7	27.7	0.8	0.7
N#Cc1c(SCc2cccc(Cl)c2)sc(C(=O)c2ccccc2)c1N	12.3	-1.4	89.4*	80.8*	0.1	0.2
OC(CSc1ccccc1Cl)CN1CCN(c2ccccc2F)CC1 (centres undefined)	20.8	-5.6	12.0	33.1	0.9	0.7
O=C(O)c1cc(-c2ccc(/C=N/Nc3ccc(Cl)cc3)o2)ccc1Cl	10.5	62.9*	33.0	7.8	0.7	0.9
COc1ccc(N2CCN(C(=O)CSc3nnc(C)c(=O)[nH]3)CC2)cc1	12.5	1.4	13.4	3.7	0.9	1
CCn1c(SCC(=O)Nc2ccc(S(=O)(=O)Nc3ccccn3)cc2)nnc1-c1ccncc1	-0.6	-4.0	95.4*	60.2*	0	0.4
Cn1c(C(=O)NCCN2CCc3ccccc3C2)cc2c(=O)n(C)c3ccccc3c21	34.1*	-9.6	31.1	34.6	0.7	0.7
O=C(c1ccc(Cl)cc1)c1cc(-c2ccccn2)c(N2CCOCC2)s1	48.8*	3.7	49.3	12.6	0.5	0.9
CC(C)(C)C(=O)[C@@H]1[C@@H]2C(=O)N(C3CCCCC3)C(=O)[C@@H]2[C@H]2c3ccccc3C=CN12	.	.	82.0*	66.5*	0.2	0.3
O=[N+]([O-])c1ccc(N2CCN(S(=O)(=O)Cc3ccccc3)CC2)cc1N1CCOCC1	16.5	25.1	53.4*	56.4*	0.5	0.4
O=C(NCCc1ccccn1)c1ccc(S(=O)(=O)N2CCCCCC2)cc1	7.2	-4.6	26.0	3.8	0.7	1
COc1cc(NC(=O)c2ccc3c(c2)OCO3)c2ncccc2c1	4.1	-4.5	.	.	.	.
CCOC(=O)C1=C(c2ccccc2)N=C2SCC(=O)N2C1c1ccc(OCC)c(OCC)c1 (centres undefined)	1.8	-4.0	17.9	-0.3	0.8	1
C=CCn1c(=O)c2ccccc2n2c(SCC(=O)Nc3cc(C)on3)nnc12	16.6	-4.3	50.4*	30.7	0.5	0.7
Cc1ccc(S(=O)(=O)N2CCC(C(N)=O)CC2)c(C)c1C	-1.0	5.0	-23.4	29.3	1.2	0.7
CC(=O)Nc1ccc(S(=O)(=O)N2CCN(c3cc(C)ccc3C)CC2)cc1	58.4*	5.8	85.3*	30.9	0.1	0.7
COc1ccc(S(=O)(=O)N2CCSC2c2ccc(N)cc2)cc1 (centres undefined)	0.8	-0.6	36.3	97.0*	0.6	0
Cc1ccc(C(=O)Nc2ccc(O)c(C(=O)O)c2)o1	-5.3	2.8	-8.3	8.7	1.1	0.9
SMILES	PostGolgi ctrl	PostGolgi yeast	CYP2C9 inh	CYP2C19 inh	CYP2C9 activ	CYP2C19 act
C(=N\N(c1ccccc1)c1ccccc1)/c1ccc2c(c1)OCO2	6.7	4.7	55.6*	12.0	0.4	0.9
CCc1ccc(CC)c(S(=O)(=O)Nc2ccc(O)c(C(=O)O)c2)c1	4.2	10.6	76.9*	6.0	0.2	0.9
O=C(N/N=C/c1cc2ccccc2nc1Cl)/C(=C/c1cccs1)NC(=O)c1ccccc1	4.3	9.4	43.1	80.5*	0.6	0.2
COCCn1nnnc1C(CC(C)C)N1CCN(C(=O)c2ccco2)CC1 (centres undefined)	-4.9	-2.1	32.3	40.6	0.7	0.6
Cc1ccc(C(=O)N/C(=C\c2cccs2)C(=O)NCCc2c[nH]c3ccccc23)cc1C	10.7	3.4	35.0	21.0	0.7	0.8
CCN(CC)c1nc2ccccc2c(N)c1-c1ccccc1	-5.3	-6.3	35.6	36.6	0.6	0.6
CCCS(=O)(=O)N1CCCC(C(=O)NCC2CCCO2)C1 (centres undefined)	-13.3	-7.3	2.4	1.0	1	1
CCc1ccc(NS(=O)(=O)c2ccc3[nH]cc(C(=O)NCC4CCCO4)c(=O)c3c2)cc1 (centres undefined)	12.1	-11.9	.	.	.	.

High-throughput results (PubChem BioAssay)
